D2 PAM-1: D2 dopamine receptor (human) potentiation | hit rate 0.34% among 340,000 | potentiation, % at 10 µM | P14416 | HEK293 T-REx D2, calcium flux, EC20 dopamine potentiation;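 active = potentiation over 3 SD above the plate norm, cut at about 30% in these data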
Target sequence (P14416 whole entry, looked up): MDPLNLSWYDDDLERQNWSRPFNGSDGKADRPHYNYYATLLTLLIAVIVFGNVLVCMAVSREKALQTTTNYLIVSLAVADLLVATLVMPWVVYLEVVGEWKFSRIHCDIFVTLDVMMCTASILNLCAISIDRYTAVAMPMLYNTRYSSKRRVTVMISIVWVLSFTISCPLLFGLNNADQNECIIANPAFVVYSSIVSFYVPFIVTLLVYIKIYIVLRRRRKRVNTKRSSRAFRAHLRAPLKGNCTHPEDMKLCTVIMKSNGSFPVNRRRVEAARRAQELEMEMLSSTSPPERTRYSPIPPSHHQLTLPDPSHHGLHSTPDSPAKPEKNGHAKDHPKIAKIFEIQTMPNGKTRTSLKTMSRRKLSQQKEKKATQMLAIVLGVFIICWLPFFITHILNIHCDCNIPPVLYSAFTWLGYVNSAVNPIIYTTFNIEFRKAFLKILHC
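Potentiation of an EC20 dopamine calcium response is measured in a force-coupled, tetracycline-inducible Hek293 Trex D2 line. Compound-only kinetic reads over 180 s flag agonists before dopamine addition.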
D2 ag-1: D2 dopamine receptor (human) agonism; P14416; HEK293 T-REx D2 cells, calcium flux agonist mode; activation, % at 2 µM; hit rate 0.53% among 340,000; AID 485358;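 active = activation over 3 SD above normal in the single-dose calcium agonist read, cut at about 30% in these data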
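Agonism scored from kinetic calcium signal (1 read/sec, 180 s) following compound pin transfer, after a 10 s baseline. Cells: HEK293 Trex line expressing inducible D2 receptor coupled to calcium, dye-loaded after overnight culture at 30 C.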
D2 PAM-2: potentiates the human D2 dopamine receptor allosterically; potentiation, % (concentration not given with the values); P14416; AID 624464; DiscoveRx D2 beta-arrestin cells, luminescence, 90 min; 100% = 57 uM dopamine signal; hit rate 0.23% among 360,000; in the data active = potentiation above about 50%
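D2 cells co-treated with compound plus 50 nM dopamine (EC20) for 90 min at 37 deg C to detect potentiation. Beta-arrestin recruitment was read as enzyme-fragment luminescence after 1 h at ambient temperature. Full response was set by 57 uM dopamine.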
D2 antagonist: antagonists of human D2 dopamine receptor; inhibition, % at 10 µM; AID 485344; HEK293 TREx D2 cells, calcium flux, dopamine EC80; hit rate 2% among 340,000; P14416; in the data active = inhibition above about 30%; inactive = below that, where a call was filed
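HEK293 T-REx D2 cells, tet-induced, calcium dye no-wash. Cpd pintool add, 180 s kinetic, then EC80 DA, 180 s kinetic. Ca flux read.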
D2 ag-2: agonists of human D2 dopamine receptor (beta-arrestin). P14416. DiscoveRx PathHunter D2 beta-arrestin, luminescence, 90 min; 100% = 57 uM dopamine signal. activation, % (concentration not given with the values). hit rate 0.084% among 360,000; in the data active = activation above about 40%
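Agonist mode: compounds alone added to overnight-plated D2 PathHunter cells for 90 min at 37 C, with 57 uM final dopamine (EC100) defining full response. Beta-arrestin recruitment detected by chemiluminescent reagent, read after 1 h at ambient temperature.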
Each line names hits and unclear results; the compound was inactive in the other large screens. An excerpt weighted towards active compounds, which were near 2.4% of everything screened.

O=C(CN1CCN(CCC(=O)Nc2ccccc2F)CC1)Nc1ccc(F)cc1	none
COC(=O)[C@]1(CC(C)C)N[C@H](c2ccc(SC3CCCCC3)c(OC)c2)[C@@H]2C(=O)N(C)C(=O)[C@@H]21	D2 PAM-1 32.3
O=C(COC(=O)CCNS(=O)(=O)c1ccccc1)NC(=O)Cc1ccccc1	D2 antagonist 37
Cc1ccc(NC(=O)COCc2cc(-c3cccs3)on2)cc1Cl	none (no result: D2 PAM-2, D2 antagonist, D2 ag-2)
O=C(c1ccc(F)cc1)C1CCN(CCn2c(=O)[nH]c3ccccc3c2=O)CC1	D2 antagonist 58
Cc1cc(C(=O)CSc2nnc(N)s2)c(C)n1CCc1ccc(F)cc1	D2 antagonist 43
NC1=NC2(CCN(Cc3ccccc3)CC2)n2c(nc3ccccc32)N1	D2 antagonist 43.2
Cc1ccc([N+](=O)[O-])c(OCCCN2CCC(Cc3ccccc3)CC2)c1	none (no result: D2 PAM-1, D2 ag-1, D2 antagonist)
Cc1ccc(NC(=O)CN(C)C(=O)c2cccc(S(=O)(=O)NCc3cccs3)c2)cc1	none
COc1ccccc1C(=O)NC(=O)COc1ccc([N+](=O)[O-])cc1	none
COc1ccc(F)cc1C(=O)C1CCCN(Cc2cccn2-c2cccnc2)C1 (configuration not stated)	D2 antagonist 74.0
CCc1ccc(N(C(C)=O)C2C=CS(=O)(=O)C2)cc1 (configuration not stated)	D2 antagonist 37
O=C1C=C(c2cccc3c2sc2ccccc23)C[C@@H](c2ccc(Cl)cc2)C1	D2 PAM-1 33
COc1ccc2c3c(cccc13)C(=O)CC2	D2 ag-1 49
COc1ccc(CN2CCC(CO)(Cc3ccccc3C(F)(F)F)CC2)c(F)c1	D2 antagonist 43
Cn1c(=O)[nH]c(=O)c2c1nc(CN1CCN(c3ccccc3F)CC1)n2CCCc1ccccc1	D2 PAM-1 32
CC(=O)c1ccc(S(=O)(=O)N2CCN(CCOc3ccc(Br)cc3)CC2)cc1	none
CCCN1C(=O)c2cccc3c(N4CCCCC4)ccc(c23)C1=O	none
O=C(CN1CCc2cc3c(cc2C1)OCCCO3)Nc1c(F)cccc1F	D2 antagonist 42
N/C(Cc1ccc(Cl)cc1Cl)=N\OC(=O)c1ccccc1	D2 ag-2 63
COc1ccc(Cn2c(=O)c3cccnc3n(Cc3cccc(F)c3)c2=O)cc1	none (no result: D2 PAM-1, D2 PAM-2, D2 antagonist, D2 ag-2)
CC(C)(Cc1ccc(O)cc1)NC(=O)CC(=O)N=Nc1c(O)[nH]c2ccc(Br)cc12	D2 ag-1 31.1
CC(C)(C)C(=O)N1CCN(c2nc3c(F)cccc3s2)CC1	none (no result: D2 PAM-2, D2 antagonist, D2 ag-2)
C[C@]12c3[nH]c4ccc(Cl)cc4c3CCN1C(=O)[C@@H](CC(=O)NCCN1CCOCC1)C[C@@H]2C(=O)N1CCCCC1	none (no result: D2 PAM-1, D2 ag-1, D2 PAM-2, D2 antagonist)
Cc1ccc(C2(C)NC(=O)N(CCOc3ccccc3)C2=O)cc1 (configuration not stated)	none
COc1cc2c(cc1OC)CN(C(=O)Nc1ccccc1Cl)CC2	D2 antagonist 35
CCOC(=O)C(C(=O)OCC)c1cc(Br)c2noc3c2c1C(=O)c1ccccc1-3	D2 PAM-2 91.3
COc1ccc(NC(=S)NCCc2ccccc2)c(C)c1	none
C[C@H](CO)N1C[C@H](C)[C@@H](CN(C)Cc2ccc3c(c2)OCO3)Oc2cc(Br)ccc2S1(=O)=O	none (no result: D2 PAM-1, D2 ag-1, D2 antagonist)
CCc1ccc(CNC(=O)c2ccc(NC(=O)N3CCSc4ncccc43)cc2)cc1	none (no result: D2 PAM-2, D2 antagonist, D2 ag-2)
CCOC(=O)CC1C(=O)NCCN1c1nc2ccc(C)cn2c(=O)c1/C=C1\SC(=S)N(CC(C)C)C1=O (configuration not stated)	D2 ag-1 104.2
O=C(Cn1ncc2ccsc2c1=O)N1CCN(c2ccc(F)cc2)CC1	none (no result: D2 PAM-2, D2 antagonist, D2 ag-2)
CC(C)c1ccc2oc(=O)cc(CN3CCOCC3)c2c1	none
CSc1nc(NCCOC(C)=O)c(C#N)c(-c2ccc(C(C)(C)C)cc2)n1	none (no result: D2 PAM-2, D2 antagonist, D2 ag-2)
CCCCCN1CC(O)=C(c2nc3ccccc3[nH]2)C1=N	D2 antagonist 38.9
O=C(C1COc2ccccc2O1)N1CCCCC1 (configuration not stated)	D2 antagonist 51
COc1cc(NS(=O)(=O)c2ccc(Cl)cc2)c(C(=O)O)cc1OC	none
CSc1nsc(SCC(=O)Nc2ccc(OC(C)=O)cc2)n1	none
Cc1cccc(-n2nnc(C(=O)NCc3ccccn3)c2N)c1	D2 antagonist 31
CCN1CCN(c2oc(-c3ccccc3)nc2S(=O)(=O)c2ccc(C)cc2)CC1	D2 antagonist 47
Cc1ccccc1OCC(=O)NCC(=O)N/N=C/c1cccc([N+](=O)[O-])c1	none (no result: D2 PAM-2, D2 ag-2)
Cn1cc(C(=O)N2CCc3ccccc3C2)c(=O)c2cc(S(=O)(=O)N3CCCCC3)ccc21	none (no result: D2 PAM-2, D2 ag-2)
Oc1c(CN2CCN(c3ccccc3)CC2)cc(Br)c2cccnc12	D2 antagonist 59
Cc1c(Cl)c([N+](=O)[O-])nn1CC(=O)NCc1cccnc1	D2 antagonist 39
COc1ccc(OC)c(N)c1	D2 PAM-2 60.9
Cc1cccc(C(=O)OCC(=O)N2CCCCCC2)c1	D2 antagonist 31
COc1cc(C(O)P(=O)(OCC(C)C)OCC(C)C)cc(OC)c1OC (configuration not stated)	none
O=C1CCCc2c1cc(C(=O)Nc1ccc(Br)cn1)c(=O)n2-c1ccccc1	D2 PAM-2 55
COC(=O)c1[nH]c2cccc(OC)c2c1NC(=O)CCN1CCC(C(N)=O)CC1	none (no result: D2 PAM-2, D2 ag-2)
CCCCOc1ccc(CNC(=O)c2cnc3sc(N4CCCCCC4)nn3c2=O)cc1	none (no result: D2 ag-1, D2 PAM-2, D2 antagonist, D2 ag-2)
Cc1ccc(N(Cc2ccccc2)C(=O)c2ccc(F)c(S(=O)(=O)N3CCOCC3)c2)cc1	D2 antagonist 59
COCCN1C=C(C(=O)OC)C(c2cc(Br)c(OC)c(OC)c2)C(C(=O)OC)=C1	D2 PAM-1 33.5
CCN(CC)C(=O)c1cc(S(=O)(=O)N2CCCCC2)c[nH]1	D2 antagonist 32.7
CCOc1ccc(CN2CCCC(CO)(Cc3ccccc3F)C2)cc1 (configuration not stated)	D2 antagonist 66.8
Cc1ccc(S(=O)(=O)N2CCCCC2)cc1NC(=O)CSc1ncccn1	none
CC(C)(C)C(=O)NC(=S)NNC(=O)c1ccncc1	none
CC(=O)c1ccc(N2CCN(C(=O)CN3C(=O)NC4(CCCCC4)C3=O)CC2)c(F)c1	D2 antagonist 31

Source: PubChem BioAssay (National Center for Advancing Translational Sciences (NCATS))
